# Results from PubChem BioAssay (EPA / NIEHS).
# Records with an inconclusive call do not appear. The source made the active and inactive calls. Rule for the calls, unless noted: active = hit-call score of the fitted dose curve at least 0.9, where 1 is the maximum; inactive = score below 0.9.
# Assays:
# [1] = molecular target: Cellular tumor antigen p53 (Homo sapiens) (UniProt P04637); assay: TOX21_p53_BLA_p2_ratio: Tox21 HCT-116 p53 Agonism Beta-lactamase Assay, Ratio, Phase 2 (AID 2283592; active = hit-call score of the fitted dose curve at least 0.9, where 1 is the maximum)
# Summary of the method: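 Ratio endpoint: beta-lactamase cleavage of CCF4-AM, blue (460 nm) over green (530 nm). HCT116 reporter line; 16 h treatment, 37C; substrate 2 h RT.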
# [2] = TOX21_p53_BLA_p3_viability: Viability Assessment in the Tox21 HCT-116 p53 Agonism Beta-lactamase Assay, Phase 3 (AID 2283593; active = hit-call score of the fitted dose curve at least 0.9, where 1 is the maximum;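 note: cells exposed to compound for 16 h before reading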)
# Summary of the method: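 HCT-116 cells (4000/well) rested 5 h at 37C, then got DMSO compounds by pin tool (217-fold dilution) for 16 h at 37C, 5% CO2. After the bla read, CellTiter-Glo was added and luminescence read at 30 min, room temperature.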
# [3] = molecular target: Cellular tumor antigen p53 (Homo sapiens) (UniProt P04637); assay: TOX21_p53_BLA_p3_ratio: Tox21 HCT-116 p53 Agonism Beta-lactamase Assay, Ratio, Phase 3 (AID 2283596; active = hit-call score of the fitted dose curve at least 0.9, where 1 is the maximum)
# Summary of the method: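 Cells were seeded at 4000/well, rested 5 h at 37C, then dosed with DMSO compound solutions (217-fold dilution) for 16 h. CCF4-AM substrate was loaded for 2 h at room temperature, and the 460/530 nm emission ratio was fitted for gain of signal versus DMSO.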
# [4] = TOX21_p53_BLA_p4_viability: Viability Assessment in the Tox21 HCT-116 p53 Agonism Beta-lactamase Assay, Phase 4 (AID 2283597; active = hit-call score of the fitted dose curve at least 0.9, where 1 is the maximum;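 note: hits lower the luminescence signal meaning cytotoxicity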)
# Summary of the method: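 Cytotoxicity was inferred from loss of CellTiter-Glo luminescence. HCT116 cells had been dosed with compounds after 5 h plating, incubated 16 h at 37C and 5% CO2, and exposed to the CCF4-AM substrate for 2 h.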
# [5] = molecular target: Cellular tumor antigen p53 (Homo sapiens) (UniProt P04637); assay: TOX21_p53_BLA_p5_ratio: Tox21 HCT-116 p53 Agonism Beta-lactamase Assay, Ratio, Phase 5 (AID 2283599; active = hit-call score of the fitted dose curve at least 0.9, where 1 is the maximum)
# Summary of the method: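 HCT-116 cells carrying a p53-inducible beta-lactamase reporter were seeded at 4000 cells/well and dosed after 5 h with compound in DMSO (217-fold dilution). After 16 h at 37C, CCF4-AM substrate was added for 2 h, and the 460/530 nm emission ratio was scored as gain-of-signal versus DMSO.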
# [6] = TOX21_p53_BLA_p5_viability: Viability Assessment in the Tox21 HCT-116 p53 Agonism Beta-lactamase Assay, Phase 5 (AID 2283600; active = hit-call score of the fitted dose curve at least 0.9, where 1 is the maximum)
# Summary of the method: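 Luciferase-coupled ATP quantitation of cells treated for 16 h (37C, 5% CO2) with test chemicals delivered in DMSO via a 217-fold dilution; 4000 cells/well; reagent incubated 30 min at room temperature before luminescence reading.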
# [7] = molecular target: Cellular tumor antigen p53 (Homo sapiens) (UniProt P04637); assay: TOX21_p53_BLA_p4_ratio: Tox21 HCT-116 p53 Agonism Beta-lactamase Assay, Ratio, Phase 4 (AID 2283601; active = hit-call score of the fitted dose curve at least 0.9, where 1 is the maximum)
# Summary of the method: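 HCT116 cells carrying an inducible beta-lactamase reporter were plated at 4000 cells/well, rested 5 h, then exposed to compounds in DMSO (217-fold dilution) for 16 h at 37C. CCF4-AM substrate was loaded 2 h at room temperature; 460/530 nm emission ratio scored gain-of-signal versus DMSO.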
# [8] = CCTE_Shafer_MEA_acute_spike_number: CCTE's Neural Acute Assay for Total Number of Spikes, Shafer Lab (AID 2284008)
# Summary of the method: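 Primary rat cortical neurons on 16-electrode MEA wells; on DIV 13 or 15, 40-min baseline then 40-min recording with compound (0.03-40 uM) at 37 C. Spikes detected at 8x rms noise; percent change versus baseline, DMSO as negative control.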
# [9] = CCTE_Shafer_MEA_acute_burst_number: CCTE's Neural Acute Assay for Single-Electrode Bursts, Shafer Lab (AID 2284013)
# Summary of the method: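 Burst totals were derived with adaptive spike detection (8x rms threshold) on filtered signals from rat cortical cultures; change relative to pre-treatment baseline after 40-min compound exposure (0.03-40 uM) was fitted in the negative direction against DMSO.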
# [10] = CCTE_Shafer_MEA_acute_burst_duration_mean: CCTE's Neural Acute Assay for Mean Burst Duration, Shafer Lab (AID 2284014);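 note: hits are decreases in mean burst duration relative to DMSO controls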
# Summary of the method: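 Acute exposure of mature rat cortical networks (DIV 13 or 15) grown on microelectrode arrays to 0.03-40 uM compound. Mean burst duration compared with the 40-min pre-dose baseline over a 40-min post-dose recording at 37 C.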
# [11] = CCTE_Shafer_MEA_acute_per_burst_spike_number_mean: CCTE's Neural Acute Assay for Average Number of Spikes Per Burst, Shafer Lab (AID 2284015);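 note: hits are decreases in mean spikes per burst versus baseline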
# Summary of the method: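 Read-out: percent change in mean spikes per burst, each well's post-exposure 40-min recording versus its own 40-min baseline. Rat cortical cultures, DIV 13 or 15, compounds 0.03-40 uM; DMSO is negative control, loss-of-signal fitting.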
# [12] = CCTE_Shafer_MEA_acute_interburst_interval_mean: CCTE's Neural Acute Assay for Mean Interburst Interval, Shafer Lab (AID 2284016);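 note: percent change of mean interburst interval versus each well's own pre-dose baseline; curves fitted for decrease in interburst interval relative to DMSO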
# Summary of the method: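 Rat cortical cultures, DIV 13/15; 20 min equilibration, 40 min baseline, compound 0.03-40 uM, 40 min re-recording, 37 C. Spikes detected at 8x rms noise (300-5000 Hz band-pass). Endpoint: % change in interburst interval, fitted in loss direction vs DMSO.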
# [13] = CCTE_Shafer_MEA_acute_burst_percentage_mean: CCTE's Neural Acute Assay for Percentage of Spikes in a Burst, Shafer Lab (AID 2284017);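 note: curve fitted for loss of signal so potency reflects decreased burst percentage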
# Summary of the method: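 Rat cortical cultures, DIV 13/15, 37 C. Spikes detected at 8x rms noise (300-5000 Hz band-pass). Burst spikes/total spikes averaged across electrodes per well; % change post- vs pre-treatment (40 min each), loss-of-signal fit vs DMSO.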
# [14] = CCTE_Shafer_MEA_acute_burst_percentage_std: CCTE's Neural Acute Assay for Standard Deviation of Burst Percentage, Shafer Lab (AID 2284018);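 note: fitted in the negative direction so actives lower burst percentage SD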
# Summary of the method: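 Primary rat cortical neurons on 16-electrode MEA wells were recorded 40 min at baseline (DIV 13 or 15), then 40 min after compound (0.03-40 uM), at 37 C. Well value is SD across electrodes of spikes-in-bursts/total spikes; endpoint is percent change, DMSO-referenced.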
# [15] = CCTE_Shafer_MEA_acute_per_network_burst_electrodes_number_mean: CCTE's Neural Acute Assay for Mean Number of Electrodes in a Network Burst, Shafer Lab (AID 2284021);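 note: curves fitted for decreases only so hits reduce electrodes per burst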
# Summary of the method: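 Rat primary cortical neurons on 16-electrode MEA wells were recorded 40 min at baseline on DIV 13 or 15, then 40 min after compound (0.03-40 uM), at 37 C. Value is percent change per well, fitted in loss direction versus DMSO.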
# [16] = CCTE_Shafer_MEA_acute_network_burst_percentage: CCTE's Neural Acute Assay for Percentage of Network Bursts, Shafer Lab (AID 2284022);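 note: curves fitted for loss so actives lower network burst percentage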
# Summary of the method: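 Primary rat cortical neurons on 16-electrode MEA wells, treated on DIV 13 or 15 with compound (0.03-40 uM); 40-min baseline and 40-min post-exposure recordings at 37 C. Value is percent change in spikes within network bursts versus baseline, DMSO negative control.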
# [17] = CCTE_Shafer_MEA_acute_cross_correlation_HWHM: CCTE's Neural Acute Assay for Cross Correlation at Half Width at Half Maximum, Shafer Lab (AID 2284026);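 note: percent change per well from pre-dose baseline in spike cross-correlogram half width; hits are a decrease in cross-correlogram half width relative to DMSO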
# Summary of the method: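 Primary rat cortical neurons on 16-electrode MEA wells; 40-min baseline on DIV 13 or 15, then 40-min recording with compound (0.03-40 uM) at 37 C. HWHM of spike cross-correlogram expressed as percent change from baseline per well, DMSO reference.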
# [18] = CCTE_Shafer_MEA_acute_synchrony_index: CCTE's Neural Acute Assay for Synchrony, Shafer Lab (AID 2284027);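 note: network synchrony index of spontaneous spiking in primary rat cortical neurons on MEAs; fitted for loss of signal so actives lower synchrony relative to DMSO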
# Summary of the method: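 Plates equilibrated 20 min at 37 C, baseline recorded 40 min, compound (0.03-40 uM) added, then 40 min more recorded. Cells: primary rat cortical neurons, DIV 13 or 15. Per-well synchrony index change analysed in negative direction against DMSO.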
# [19] = CCTE_Shafer_MEA_dev_firing_rate_mean: CCTE's Neural Network Formation Assay for Mean Firing Rate, Shafer Lab (AID 2284031)
# Summary of the method: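 Steps: seed rat cortical cells (1.5 x 10^5/well) with laminin on PEI-coated MEA; dose day 0; record DIV 5/7/9/12, full media and compound exchange after DIV 5 and 9 recordings; compute well-mean firing rate AUC.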
# [20] = CCTE_Shafer_MEA_dev_per_burst_spike_percent: CCTE's Neural Network Formation Assay for Percent of Spikes in a Burst, Shafer Lab (AID 2284032);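 note: fitted as a decrease in burst spike percentage below DMSO baseline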
# Summary of the method: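 Value is trapezoidal AUC over recordings on days 5, 7, 9 and 12 of the well-mean fraction of spikes falling in single-electrode bursts; rat cortical cultures exposed continuously from plating, treatment renewed DIV 5 and 9, fitted downward against DMSO.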
# [21] = CCTE_Shafer_MEA_dev_active_electrodes_number: CCTE's Neural Network Formation Assay for Number of Active Electrodes, Shafer Lab (AID 2284040; active = hit-call score of the fitted dose curve at least 0.9, where 1 is the maximum;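 note: potency for loss of active electrodes versus DMSO so lower counts are hits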)
# Summary of the method: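 Counts electrodes per well firing at least 5 spikes/min, recorded on days 5, 7, 9 and 12 in rat cortical cultures dosed continuously from plating (treatment refreshed DIV 5, 9). Value is the area under the curve over recordings, fitted downward relative to DMSO.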
# [22] = CCTE_Shafer_MEA_dev_burst_rate: CCTE's Neural Network Formation Assay for Burst Rate, Shafer Lab (AID 2284042)
# Summary of the method: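 Cells plated, treated day 0; recorded DIV 5, 7, 9, 12; fed and re-treated DIV 5, 9. Endpoint: bursts per recording time, active-electrode well mean, trapezoidal AUC, fitted in decreasing direction against DMSO baseline.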
# [23] = CCTE_Shafer_MEA_dev_bursting_electrodes_number: CCTE's Neural Network Formation Assay for Number of Bursting Electrodes, Shafer Lab (AID 2284043; active = hit-call score of the fitted dose curve at least 0.9, where 1 is the maximum;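 note: potency is for loss of bursting electrodes relative to DMSO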)
# Summary of the method: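 Counted: electrodes with burst rate ≥1 per 2 min in each well. Cells: primary rat cortex, 1.5 x 10^5/well, on 16-electrode MEA wells. Exposure: DIV 0–12, compound renewed DIV 5 and 9. Recording days 5, 7, 9, 12; AUC vs DMSO baseline.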
# [24] = CCTE_Shafer_MEA_dev_per_burst_interspike_interval: CCTE's Neural Network Formation Assay for Burst Interspike Interval, Shafer Lab (AID 2284044);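 note: potency for a decrease of within-burst interspike interval below DMSO level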
# Summary of the method: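 Rat cortical primary cultures, 16 electrodes/well; compound from plating, renewed with full media change DIV 5 and 9. Spikes via adaptive detector; per-burst ISI well-mean over active bursting electrodes; AUC of DIV 5/7/9/12 recordings; loss-direction fit vs DMSO.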
# Sequence of Cellular tumor antigen p53 (Homo sapiens) (P04637 whole entry, looked up): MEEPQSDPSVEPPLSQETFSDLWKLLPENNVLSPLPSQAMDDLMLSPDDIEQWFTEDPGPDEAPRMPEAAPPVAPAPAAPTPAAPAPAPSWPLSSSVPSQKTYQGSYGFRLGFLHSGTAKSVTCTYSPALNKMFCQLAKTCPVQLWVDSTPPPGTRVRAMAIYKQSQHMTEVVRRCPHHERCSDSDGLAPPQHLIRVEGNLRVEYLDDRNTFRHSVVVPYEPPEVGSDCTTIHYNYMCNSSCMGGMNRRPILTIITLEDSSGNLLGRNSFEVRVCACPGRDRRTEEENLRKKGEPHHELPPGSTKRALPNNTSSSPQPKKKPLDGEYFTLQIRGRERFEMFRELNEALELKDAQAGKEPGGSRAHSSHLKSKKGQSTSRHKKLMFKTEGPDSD
compound,measurement,setting,value
CC1(C)[C@H](C=C(Cl)Cl)[C@@H]1C(=O)O[C@@H](C#N)c1cccc(Oc2ccccc2)c1,outcome,[1],inactive
same,outcome,[2],inactive
same,outcome,[3],inactive
same,outcome,[4],inactive
same,outcome,[5],inactive
same,outcome,[6],inactive
same,outcome,[7],inactive
same,outcome,[8],inactive
same,outcome,[9],inactive
same,outcome,[10],inactive
same,AC50,[11],2610 nM (active)
same,AC50,[12],1120 nM (active)
same,AC50,[13],2240 nM (active)
same,outcome,[14],inactive
same,AC50,[15],1230 nM (active)
same,AC50,[16],2980 nM (active)
same,AC50,[17],15000 nM (active)
same,AC50,[18],1390 nM (active)
same,outcome,[19],inactive
same,AC50,[20],8960 nM (active)
same,AC50,[21],15000 nM (active)
same,outcome,[22],inactive
same,AC50,[23],8640 nM (active)
same,AC50,[24],4060 nM (active)
